In the library only some 0.93% were active in any assay of this set; here they are far more common.
F508del corr: correctors of CFTR F508del function in bronchial epithelial cells; CFBE cells, YFP halide quenching; stimulated with forskolin plus potentiator P3; % fluorescence drop versus neutral controls; activity (quench increase), % at 7.58 µM; hit rate 0.36% among 350,000; AID 720511;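 active means mean added fluorescence quench of at least 8% versus neutral control, with both replicates also reaching 8%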;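 further: cells transiently co-express mutant CFTR-F508del with the halide-sensitive YFP; corrector assay measuring rescue of mutant channel to the surface after 24 h compound exposure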
HIF act: HIF pathway transcriptional activation. U2OS HRE-luciferase reporter, luminescence; normalized: DMSO 0%, desferrioxamine 100%. activation, % at 7.5 µM (by protocol). hit rate 0.32% among 300,000;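 active means mean activation of at least 10% of the iron chelator positive control signal, with at least half of replicates also reaching 10%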
Jurkat NFkB inh: inhibitors of the PMA/ionomycin-induced NF-kB reporter in Jurkat cells. PMA/ionomycin-induced NF-kB luciferase reporter, luminescence. inhibition, % at 4 µM. hit rate 0.53% among 330,000. AID 435003; in the data active means inhibition above about 50%
697 NFkB inh: inhibitors of the PMA/ionomycin-induced NF-kB reporter in 697 B cells | 697 B-cell NF-kB luciferase reporter, 16 h | inhibition, % at 4 µM | hit rate 0.33% among 330,000 | AID 435022; in the data active means inhibition above about 35%
Jurkat NFkB conf: inhibitors of the PMA/ionomycin-induced NF-kB reporter in Jurkat cells, retest; shares compounds with Jurkat NFkB inh; Jurkat NF-kB luciferase, 16 h; inhibition, % at 4 µM; hit rate 27% among 2,700;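 active means inhibition reaching about 45% at 4 µM in either replicate, limit read from the data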;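 further: plate controls were PMA/ionomycin stimulated DMSO wells for no effect and unstimulated DMSO wells for full effect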
The depositor's hits bear a star; ? = inconclusive; . = no result given.

SMILES	F508del corr	HIF act	Jurkat NFkB inh	697 NFkB inh	Jurkat NFkB conf
Cc1noc(C)c1NC(=O)N(C)C[C@@H]1OCCCC[C@@H](C)Oc2ccc(NC(=O)NC(C)C)cc2C(=O)N([C@@H](C)CO)C[C@H]1C	1.4	.	.	.	.
Cc1cc(-n2c(C)cc(C(=O)CSc3ncnc4ccccc34)c2C)no1	.	0.0	55.5*	32.7	40.7
Nc1[nH]nc2nc3ccccc3cc12	-1.9	0.0	-4.6	16.8	.
CCSc1nccc(-c2nn(-c3ccc(C)cc3)ccc2=O)n1	.	-0.3	50.8*	-48.2	27.4
CCOc1cc(N2CCOCC2)c(OCC)cc1NC(=O)c1cc(S(=O)(=O)N2CCOCC2)ccc1F	-0.9	.	61.9*	-4.0	22.9
O=S(=O)(NC1CCN(Cc2ccc(OCCO)cc2)CC1)c1cc(C(F)(F)F)ccc1Cl	2.3	.	.	.	.
C/C(=N\Nc1nc(C(C)(C)C)cs1)c1ccccc1	?	3.9	-160.8	-225.3	-126.5
CN(C)S(=O)(=O)c1ccc(C(=O)Nc2ccc3c(c2)CCC3)cc1	-0.5	2.8	-42.4	-74.4	.
CC(C)c1ccc(/C=N/Nc2cc(N3CCOCC3)nc(N3CCOCC3)n2)cc1	.	.	-17.3	-46.3	.
CC[n+]1c(/C=C/c2ccc(OC(C)=O)c(OC)c2)ccc2ccccc21	-4.6	-0.6	-84.4	-32.0	.
COc1ccc2[nH]c3c(N4CCN(Cc5ccc6c(c5)OCO6)CC4)ncnc3c2c1	.	0.4	20.4	7.8	.
COc1ccc(N(S(=O)(=O)c2ccccc2)S(=O)(=O)c2ccccc2)c(N)c1	3.1	1.7	50.6*	-1.3	3.9
NS(=O)(=O)c1ccc2nc(NC(=O)Nc3ccccc3F)sc2c1	3.0	-0.7	-164.3	-223.7	-112.4
COc1cccc(NC(=O)CSc2ccc(-c3sc(C)nc3C)nn2)c1	0.7	-0.2	4.2	-2.0	.
COc1ccc(CNC(=O)c2c(C)oc3c2C(=O)c2ccccc2C3=O)cc1	11.8*	0.4	59.8*	-15.6	58.6*
COc1cc(-c2noc(C)c2-c2ccc(N(C)C)nc2)cc(OC)c1OC	2.9	3.0	70.9*	-96.8	57.8*
Cc1ccc(-n2c(C)cc(/C=c3/sc4nc5ccccc5n4c3=O)c2C)cc1	.	-1.0	55.7*	-57.0	19.2
COC(=O)c1ccc(C(=O)NC2CCCc3c2cnn3-c2cc(F)cc(F)c2)nc1 (stereo not drawn)	9.6*	2.1	52.0*	-70.9	32.2
CCCCNc1cc(C)nc(NCc2ccccc2)n1	.	1.5	70.0*	-37.2	20.9
CC(C)CC#Cc1ccc([C@@H]2[C@H](CO)N3C(=O)CN(C(=O)NC4CCCC4)C[C@@H]23)cc1	1.3	.	.	.	.
O=C(N/N=C\c1cccc(Cl)c1)c1n[nH]c2c1CCCC2	.	1.0	-151.7	-191.6	-62.9
Clc1ccc(-c2nnnn2-c2ccc(Cl)cc2)cc1	1.1	-0.3	-6.3	-7.8	.
CC(C)(C)c1cc(N2CCOCC2)n2ncc(-c3ccc(Cl)cc3)c2n1	-0.3	1.0	-16.0	-10.7	.
O=C(N/N=C(\c1ccccc1)c1cccnc1)c1cccc(F)c1	3.2	89.4*	52.4*	-10.2	54.9*
CCCC(=O)Nc1ccc2c(c1)C(=O)N(C)C[C@H](OC)[C@@H](C)CN(C(=O)CC)[C@@H](C)CO2	-1.7	.	.	.	.
SMILES	F508del corr	HIF act	Jurkat NFkB inh	697 NFkB inh	Jurkat NFkB conf
O=C(Nc1ccc2c(c1)CCC2)c1ccc(F)cc1	.	-2.1	-201.3	-229.9	-91.3
O=C(Nc1ccccc1)c1ccc(CN2CCc3ccccc3C2)cc1	2.5	-0.2	12.7	-5.9	.
C[C@H]1CN([C@@H](C)CO)C(=O)c2cccc(NC(=O)Nc3cccc4ccccc34)c2O[C@H]1CN(C)C(=O)Nc1ccc2c(c1)OCO2	3.4	.	.	.	.
Cc1ccccc1-c1ccc([C@H]2[C@@H](CO)N3C(=O)CN(C(=O)Nc4ccc(F)cc4)C[C@@H]23)cc1	-1.0	.	.	.	.
CCc1nnc(NC(=O)CSc2nc3c(cc2C#N)CCC3)s1	.	-2.6	-75.2	-136.2	.
N#C/C(=N\Nc1ccc(Cl)cc1)C(=N)N1CCCCCC1	0.4	-0.1	-214.9	-208.7	-92.4
COCC(=O)Nc1c(C(=O)Nc2ccc3c(c2)OCCO3)oc2ccccc12	0.7	0.2	-175.7	-109.9	-94.9
CC(C)C#Cc1cnc2c(c1)C(=O)N([C@H](C)CO)C[C@@H](C)[C@@H](CN(C)C(=O)c1ccccc1F)O2	-1.6	.	.	.	.
COCCCNC(=O)C(=O)Nc1ccc2c(c1)N(S(=O)(=O)c1cccs1)CCC2	6.0	-0.2	61.8*	-2.7	56.7*
COc1cc(/C=C2\SC(=Nc3ccc(O)cc3)NC2=O)cc(OC)c1OC	3.6	1.3	58.7*	2.2	0.7
COc1ccc(C2NN=C(c3c[nH]c4ccccc34)C2O)cc1 (stereo not drawn)	1.7	0.6	-57.6	-23.3	.
C[C@H](CO)N1C[C@H](C)[C@@H](CN(C)Cc2ccc(C(F)(F)F)cc2)OCCCC[C@H](C)Oc2ccc(NC(=O)Cc3ccccc3)cc2C1=O	2.8	.	.	.	.
Cc1ccc(C(=O)O/N=C(\N)c2ccccn2)c(Cl)c1	2.5	-5.8	65.2*	-7.5	79.2*
COc1ccc2c3c(n(C)c2c1)[C@H](CO)N(CC1CC1)CC31CN(C(=O)Nc2ccccc2)C1	-3.1	.	.	.	.
COc1ccc(-c2nn3c(-c4ccccc4)nnc3s2)cc1	.	0.7	8.4	-3.4	.
Fc1ccccc1/C=N/Nc1nc(-c2ccccn2)nc2ccccc12	.	2.4	61.0*	-23.3	-8.0
CNC[C@@H]1OCCCC[C@H](C)Oc2ccc(NS(=O)(=O)c3ccc(OC)cc3)cc2C(=O)N([C@H](C)CO)C[C@H]1C	-1.3	.	.	.	.
COc1cccc(Cn2c(-c3nonc3N)nc3ccccc32)c1	.	1.1	51.0*	-19.1	33.8
CCOC(=O)c1[nH]c(C)c(C(=O)c2cc(F)ccc2F)c1C	.	0.0	77.1*	14.0	43.2
CC1CCCN(c2ncnc3c2cnn3-c2ccccc2)C1 (stereo not drawn)	-0.9	-1.6	-102.1	-219.8	.
COc1ccc(NC(=O)Nc2cccc3c2O[C@H](CN(C)Cc2ccc(Oc4ccccc4)cc2)[C@@H](C)CN([C@H](C)CO)C3=O)cc1	-2.9	.	.	.	.
CCn1c(/C=C/c2c[nH]c3ccccc23)nc2ccccc2c1=O	-1.4	3.2	-266.2	-232.1	-37.4
COc1ccc(-c2ccnc(-c3ccncc3)n2)cc1	2.2	1.0	44.9	-45.5	.
COC(=O)c1[nH]c(C)c(/C(O)=C2\C(=O)C(=O)N(CCN3CCOCC3)C2c2cccs2)c1C (stereo not drawn)	.	0.5	-6.4	22.5	.
Cc1ccc(N/C(N)=N/c2nc(C)cc(N3CCCCC3)n2)c(C)c1	-0.1	-1.1	88.6*	-78.1	16.2
SMILES	F508del corr	HIF act	Jurkat NFkB inh	697 NFkB inh	Jurkat NFkB conf
Cc1ccc(NC(=O)OCc2cc(-c3ccccc3)on2)cc1	-0.5	2.5	-18.7	-9.2	.
O=C(Nc1ccc(S(=O)(=O)Nc2ccccc2)cc1)c1ccc(CN2CCOCC2)cc1	2.9	0.5	64.4*	13.5	64.7*
CN(C)CCNC(=O)C(=O)Nc1ccc2c(c1)N(S(=O)(=O)c1cccs1)CCC2	0.7	1.5	64.7*	9.5	14.2
COc1ccc(Cl)cc1NC(=O)CN(C)C(=O)c1cc2c(F)cccc2s1	2.5	.	58.1*	1.4	17.1
NC(=O)CSc1nnc(-c2ccc3c(c2)OCO3)o1	2.1	1.2	-52.1	-38.1	.
Nc1nc2n(n1)C1(CCCCC1)C1=C(CCCC1)N2	.	-0.1	.	.	.
Nc1nc(-c2ccccc2)cc(N2CCCCC2)n1	.	-0.6	54.8*	-33.2	41.6
